Results filed as inconclusive are left out. Calls of active or inactive are those of the source. The calls were made as follows: active = hit-call score of the fitted dose curve at least 0.9, where 1 is the maximum; inconclusive = response in the unintended direction; inactive = score below 0.9.
Biological target: human Adrenoceptor Receptor alpha1A Antagonism, conducted at France lab site, ADRA1A (gene 148) (UniProt P35348)
Assay: ERF_FR_GPCR_hADRA1A: Eurofins (ERF) G Protein-Coupled Receptor (GPCR) Radioligand Binding LeadHunter Assay for human Adrenoceptor Receptor alpha1A Antagonism, conducted at France lab site
Experimental: ERF_FR_GPCR_hADRA1A is a biochemical, single-readout assay that uses extracted gene-proteins in a cell-free assay. Measurements were taken 1 hour after chemical dosing in a 96-well plate. See alpha1A Human Adrenoceptor GPCR Binding (Antagonist Radioligand) Assay, Cerep.ERF_FR_GPCR_hADRA1A is an assay component calculated from the ERF_FR_GPCR_hADRA1A assay. It is designed to measure radioligand binding using a type of binding reporter as detected by scintillation counting with radiometry technology.Data from the assay component ERF_FR_GPCR_hADRA1A was analyzed at the assay endpoint, ERF_FR_GPCR_hADRA1A, in the positive analysis fitting direction relative to DMSO as the negative control and baseline of activity. Using a type of binding reporter, loss-of-signal activity can be used to understand changes in binding as they relate to gene ADRA1A. To generalize the intended target to other relatable targets, this assay endpoint is annotated to the gpcr intended target family, where the subfamily is adrenoceptor.
Human cells are incubated for 60 minutes in room temprature, using [3H]prazosin ligand at 0.1 Kd (nM) with WB-4101 control inhibitor.Test Sample Requirements: Minimum for 1) Screen: 60 ul of 10 mM stock -OR- 1 mg (pre-weighed) for […] uM final testing. 2) Dose Response: 90 ul of 10 mM stock -OR- 1 mg (pre-weighed) for a top concentration at 10 uM.

Chain of human Adrenoceptor Receptor alpha1A Antagonism, conducted at France lab site, ADRA1A (gene 148) (P35348 whole entry, looked up): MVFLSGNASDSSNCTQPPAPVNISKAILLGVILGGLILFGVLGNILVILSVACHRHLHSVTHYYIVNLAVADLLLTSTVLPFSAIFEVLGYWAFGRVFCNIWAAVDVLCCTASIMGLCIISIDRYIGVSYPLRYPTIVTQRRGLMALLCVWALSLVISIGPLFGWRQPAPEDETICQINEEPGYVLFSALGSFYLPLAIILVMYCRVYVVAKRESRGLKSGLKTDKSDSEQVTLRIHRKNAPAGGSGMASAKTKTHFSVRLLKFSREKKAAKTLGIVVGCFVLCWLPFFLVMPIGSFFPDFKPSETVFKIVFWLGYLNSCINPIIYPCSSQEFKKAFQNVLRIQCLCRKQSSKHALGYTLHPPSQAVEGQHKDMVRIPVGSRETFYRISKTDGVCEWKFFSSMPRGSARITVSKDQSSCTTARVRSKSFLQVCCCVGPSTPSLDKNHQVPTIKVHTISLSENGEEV

Compound	AC50
COc1cc(/C=C/C(=O)CC(=O)/C=C/c2ccc(O)c(OC)c2)ccc1O	258 nM (active)
O=C(/C=C/c1ccc(O)cc1)CC(=O)/C=C/c1ccc(O)cc1	205 nM (active)

— PubChem BioAssay AID2284110 (EPA ToxCast)
